SMILES strings stand for the structures. Results filed as inconclusive are left out. Activity calls are given as the source filed them. Calls come from the whole dose curve; as a rule, active = well fitted curve in the direction sought with a large enough effect; inconclusive = small, poorly fitted or top-dose-only effect, or effect the other way, or another doubt; inactive = no such curve, though single readings can be large or run the other way.

The test can be described thus: DH5-alpha competent E. coli microbial cell viability qHTS against the NCATS CANVASS Library (AID 1347377). For viability signal change, negative = cytotoxic: 0% is about no effect. The following applies: BacTiter-Glo ATP luminescence, overnight; series mostly up to 46.1 µM; viability signal change, negative = cytotoxic: at the top concentration. From the text:
Natural products and their derivatives continue to be wellsprings of nascent therapeutic potential. However, many laboratories have limited resources for biological evaluation, leaving their previously isolated or synthesized compounds largely or completely untested. To address this issue, the Canvass library of natural products was assembled (https://tripod.nih.gov/canvass), in collaboration with academic and industry researchers, for quantitative high-throughput screening (qHTS) across a diverse set of cell-based and biochemical assays. The pure (>85% purity by liquid chromatography/mass spectrometry [LC/MS]) Canvass library of 346 natural products were submitted by 45 academic laboratories and companies around the world. We collected pure natural products to circumvent deconvolution and structure elucidation due to time and resource limitations. The library was formatted into 1536-well plates and evaluated in 50 qHTS (in an 11-pnt concentration series) bioassays with broad scope of disease-relevant mechanisms. The resulting data set from 50 different assays was then systematically analyzed to identify overall trends and specific natural products with interesting biological activities. Reported herein are the results of each individual qHTS and their corresponding assay protocol. The BacTiter-Glo microbial cell viability assay is a homogeneous method for determining the number of viable bacterial cells in culture based on quantitation of the ATP present. ATP is an indicator of metabolically active cells. The homogeneous assay procedure involves adding a single reagent (BacTiter-GloTM Reagent) directly to bacterial cells in medium and measuring luminescence. National Center for Advancing Translational Sciences (NCATS), Rockville, MD National Institute of Health (NIH), Bethesda, Maryland
DH5-alpha competent E.coli cytotoxicity protocol: 1. In a 1536 well, tissue culture treated white solid bottom plates (Greiner Bio-One North America), 5 uL of DH5-alpha competent E. coli suspension (0.9 OD culture diluted 0.2 OD) was dispensed into columns 1, 2, and 5-48 using the Multidrop Combi dispenser (Thermo Fisher Scientific). 2. Controls and compounds were pin transferred (~23 nL volume) to the assay plates via Wako Pin-tool (Wako Automation, Richmond VA) equipped with a 1536 pin head. The compounds were transferred to columns 5-48 resulting in a final concentration ranging from 0.17nM to 92uM. Daunomycin was used as a control in various concentrations (1mM working concentration; 1:2 dilution; 16 points; n=2; column 2, rows) for a final concentration range of 0.2 nM to 9.2 uM. 3. The assay plates were incubated overnight at 37C, 5% CO2, 95% humidity. 4. 2.5 uL of BacTiterGlo solution (Promega) was then added to the assay plates (column 1-48, rows 1-32). The assay plates were incubated at room temperature for 20 min. 5. Luminescence signal was acquired via the ViewLux plate reader using a clear emission filter, 2 second exposure and 2x binning settings.
Take `CNCCc1ccc(O)cc1`: the “viability signal change, negative = cytotoxic” value (from here on “viability signal change”) is 1.85% (inactive).

As to `CCCCC[C@@H]1OC(=O)[C@@H](C)N(C)C(=O)[C@H](CCCCC)OC(=O)C(C)N(C)C(=O)[C@H](CCCCC)OC(=O)[C@@H](C)N(C)C(=O)[C@H](CCCCC)OC(=O)C(C)N(C)C1=O` (stereo partly specified), the “viability signal change” value was 7.74% (inactive).

For the compound `CO[C@@H](/C=C/CC/C=C/C(=O)O)[C@@H](O)[C@H](C)[C@@H](O)/C(C)=C/[C@H](C)C(=O)CCCC1CC(=O)NC(=O)C1`, the compound was classed as inactive.

Regarding `CNCCc1c[nH]c2ccccc12`, the compound was called inactive.

Take `CCCC[C@@H]1CC[C@H]2CCCC(CCC)N12` (stereo partly specified): the compound was called inactive.

With `CCN1C[C@]2(C)CC[C@@H](O)[C@]34C1[C@H](C[C@H]23)C12CCC(CC14)[C@](O)(CO)[C@H]2O` (stereo partly specified), the “viability signal change” value was 9.61% (inactive).

With `C/C=C1/CN2CC[C@]34C(=Nc5ccccc53)[C@@H]2C[C@@H]1[C@H]4C(=O)OC`, the “viability signal change” value was 15% [at 91.4 µM] (inactive).

On to `CC=C1CN(C=O)[C@H]2C[C@@H]1[C@@H](C(=O)OC)[C@@]13CCOC21Nc1ccccc13` (stereo partly specified), for which the “viability signal change” value was 10.3% (inactive).

In the case of `COC(=O)C1=C2Nc3ccccc3[C@@]23CCN2CC(C(C)=O)C1C[C@H]23` (stereo partly specified), the “viability signal change” value is 5.3% (inactive).

For `C[C@@H]1CC[C@@H](c2ccoc2)N2C[C@@]3(CC[C@@H]12)CS[C@@]1(CC[C@H]2[C@H](C)CC[C@@H](c4ccoc4)N2[C@@H]1O)C3`, the “viability signal change” value was 10.1% (inactive).

Regarding `C=C1[C@@H](C)[C@H]2[C@H](Cc3ccccc3)NC(=O)[C@]23OC(=O)/C=C/[C@H](O)CCC[C@@H](C)C/C=C/[C@H]3[C@@H]1O`, the call was inactive.

Regarding `CC[C@@H]1CN2CC[C@@]3(O)C(=Nc4cccc(OC)c43)[C@@H]2C[C@@H]1/C(=C\OC)C(=O)OC`, the “viability signal change” value was 2.27% (inactive).

Take `COc1ccc(C23Oc4cc(OC)cc(OC)c4[C@](O)([C@H](c4ccccc4)C2C(=O)NCCCCNC(=O)c2ccccc2)[C@@H]3O)cc1` (stereo partly specified): the outcome was inactive.

In the case of `CN1C(=O)[C@]23CC4C(C)(C)[C@@]5(C[C@@]41CN2CC[C@@]3(C)O)C(=O)Nc1c5ccc2c1OC=CC(C)(C)O2` (stereo partly specified), the “viability signal change” value is 0.888% (inactive).

With `CO[C@H](c1ccccc1)[C@H]1NC(=O)C(C)NC(=O)C(C[C@@H](C)CO)N(C)C(=O)[C@@H](C(O)c2cn(C(C)(C)C3CO3)c3ccccc23)NC(=O)C(C(C)C=C(C)C)NC(=O)C(CC(C)C)N(C)C(=O)C(C(C)C)NC1=O` (stereo partly specified), the “viability signal change” value is 18.6% [at 27.5 µM] (inactive).

Consider `CCC[C@H]1CC[C@H]2[C@H](C)CCC[C@H]2N1`, for which the “viability signal change” value is 12.8% (inactive).

For `CNCCc1ccccc1`, the “viability signal change” value was 20.2% (inactive).

As to `COc1ccc2c(c1)[nH]c1c(C)nccc12`, the “viability signal change” value is 26.5% [at 91.4 µM] (inactive).

`CC[N@@+]1([O-])C[C@]2(C)CC[C@@H](O)[C@@]34C5C[C@H]6CC[C@@]5(C(C[C@H]23)C41)[C@H](O)[C@@]6(O)CO` (stereo partly specified): the “viability signal change” value was 10.5% (inactive).

For `COc1ccc2c3c([nH]c2c1)C(C)=NCC3`, the “viability signal change” value was 8.02% (inactive).

In the case of `NCCc1ccccc1`, the “viability signal change” value was 0.932% (inactive).

As to `CN(C)Cc1c[nH]c2ccccc12`, the compound was called inactive.

As for `CC1=CC(=O)C2=C(C)C[C@H](O)[C@@H]3[C@H](OC(=O)[C@@H]3C)[C@@H]12`, the “viability signal change” value is 9.12% (inactive).

`CCC(=O)CCCCC[C@@H]1NC(=O)[C@H]2CCCCN2C(=O)[C@H]([C@@H](C)CC)NC(=O)[C@H](Cc2cn(OC)c3ccccc23)NC1=O`: the “viability signal change” value is 18.8% (inactive).

For `CC(=O)N[C@H]1CCN2CCC[C@H]12`, the “viability signal change” value is 6.52% [at 103 µM] (inactive).

As for `CCN1C[C@]2(C)CC[C@H](O)[C@]34C1C(C[C@H]23)[C@@]12CC[C@H](CC14)[C@](O)(COC(=O)c1ccc(OC)c(OC)c1)[C@H]2O` (stereo partly specified), the “viability signal change” value was 1.02% (inactive).

The values are drawn from PubChem BioAssay (NCATS).
